A selection: hits, their analogues and other compounds. The true share with any hit is near 9.2%.
SMN2 splice up – qHTS Assay for Enhancers of SMN2 Splice Variant Expression; Potency, µM (top dose mostly 46.1 µM), without a hit: at the highest dose activity change, positive = activation, most hits filed as activators; 2.8% of 210,000 active; HEK293 SMN2-luciferase splicing reporter, luminescence, 30-36 h; AID 1458, 2008; note: % of control where 0% means no effect; nearly all actives have a fitted effect of over 55% in size
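qHTS luciferase splicing reporter: luminescence rises when SMN2 exon 7 is included in transfected HEK293 cells. Compound exposure lasted 30-36 h at 37C, with 4.5 mM final sodium butyrate as control, followed by a ONE-Glo read.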
ELG1 DNA repair – qHTS screen for small molecules that inhibit ELG1-dependent DNA repair in human embryonic kidney (HEK293T) cells expressing luciferase-tagged ELG1; HEK293T ELG1-luciferase reporter, luminescence, 16 h; DNA damage induced by 5-fluorouridine; Potency, µM (series often up to 46.1 µM), without a hit: at the highest dose activity change, negative = inhibition, most hits filed as inhibitors; 2.3% of 330,000 active; note: % is set by controls: 0 for no effect and ±100 for the full control effect; nearly all actives have a fitted effect of over 55% in size
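Overnight (16 hr) co-exposure of 2,000 cells/well to 5-fluorouridine and compound at 37 °C preceded detection. Luciferase was quantified via ONE-Glo luminescence; loss of signal denotes inhibition.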
Rab9 promoter act – qHTS Assay for Rab9 Promoter Activators. Huh7 Rab9 promoter-luciferase reporter, luminescence, 24 h. Potency, µM (top dose mostly 9.22 µM), inactives show at the top dose activation, negative = inhibition, most hits filed as activators. 2.8% of 320,000 active. AID 485297, 2010; note: % of control where 0% means no effect; nearly all actives have a fitted effect of over 60% in size
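Luminescence from Amplite-detected luciferase (10 minutes, ambient) reports Rab9 promoter activation. Before that, stable Rab9-luciferase Huh7 cells (1500/well, reduced-serum OP-MEM I plus 10% FBS) were exposed to compound for 24 hours at 37C.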
FLuc modulator – qHTS profiling assay for firefly luciferase inhibitor/activator using purifed enzyme and Km concentrations of substrates (counterscreen for miR-21 project); Luciferin 4-monooxygenase (Photinus pyralis), P08659; purified FLuc, Km substrates, luminescence inhibition; Potency, µM (top dose mostly 57.5 µM), inactives show at the top dose activity change, negative = inhibition, most hits filed as inhibitors; 6.9% of 360,000 active; AID 588342, 2011;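 note: plate controls were vehicle for no effect and reference inhibitor for full effect; nearly all actives have a fitted effect of over 55% in size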
Target sequence (P08659 whole entry, looked up): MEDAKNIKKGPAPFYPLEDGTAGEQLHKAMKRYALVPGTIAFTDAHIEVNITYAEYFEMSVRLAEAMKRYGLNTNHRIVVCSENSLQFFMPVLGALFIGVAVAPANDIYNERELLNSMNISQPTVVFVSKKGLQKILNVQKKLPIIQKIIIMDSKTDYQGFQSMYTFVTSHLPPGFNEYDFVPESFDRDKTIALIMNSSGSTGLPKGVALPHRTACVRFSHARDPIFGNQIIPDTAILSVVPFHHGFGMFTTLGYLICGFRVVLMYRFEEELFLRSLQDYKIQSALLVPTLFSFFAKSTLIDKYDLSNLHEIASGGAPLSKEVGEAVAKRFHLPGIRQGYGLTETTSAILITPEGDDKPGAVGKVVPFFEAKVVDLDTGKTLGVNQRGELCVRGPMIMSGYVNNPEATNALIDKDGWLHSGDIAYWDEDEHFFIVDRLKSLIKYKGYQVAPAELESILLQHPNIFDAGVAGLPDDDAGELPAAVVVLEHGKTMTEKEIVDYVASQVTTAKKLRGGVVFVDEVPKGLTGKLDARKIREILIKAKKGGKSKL
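Biochemical qHTS of compounds, final roughly 60 µM downward over six points, against 10 nM purified firefly luciferase using Km concentrations of substrates (10 uM D-luciferin, 10 uM ATP) in Tris acetate pH 7.5 buffer; luminescence output.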
ELG1 genotox – qHTS screen for small molecules that induce genotoxicity in human embryonic kidney (HEK293T) cells expressing luciferase-tagged ELG1; HEK293T ELG1-luciferase reporter, luminescence, 16 h; Potency, µM (titrated, usually from 46 µM), inactives show at the highest dose activity change, positive = activation, usual class: activators; 1.3% of 330,000 active; note: % of control where 0% means no effect; nearly all actives have a fitted effect of over 60% in size
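Genotoxic stress is detected as increased luminescence from luciferase-tagged ELG1 in HEK293T cells, measured with ONE-Glo after a 16 hr treatment at 37 °C.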
NPC1 promoter act – qHTS Assay for NPC1 Promoter Activators | Huh7 NPC1 promoter luciferase reporter, 24 h | Potency, µM (highest dose often 9.22 µM), inactives show at the top dose activation, most hits filed as activators | 2.4% of 320,000 active | AID 485313, 2010; note: % of control where 0% means no effect; nearly all actives have a fitted effect of over 60% in size
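In 1536-well qHTS, Huh7 cells harboring an NPC1 promoter–luciferase construct received compound for 24 h; activation was quantified by luminescence following luciferase reagent addition.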
An asterisk follows results filed as active; ? = inconclusive; / = not tested or not shown; [ ] = another dose, or the depositor's remark. Calls come from the whole dose curve; as a rule, active = well fitted curve in the direction sought with a large enough effect; inconclusive = small, poorly fitted or top-dose-only effect, or another doubt; inactive = no such curve, though single readings can be large; an effect the other way counts as inactive or inconclusive. Potency is the fitted concentration of half-maximal effect.

SMILES	SMN2 splice up	ELG1 DNA repair	Rab9 promoter act	FLuc modulator	ELG1 genotox	NPC1 promoter act
O=C(c1sc2cc(F)ccc2c1Cl)N1CCN(c2ccccc2)CC1	-8%	12%	-3%	-1%	0%	0%
Cc1cc2oc(=O)c(CC(=O)O)c(C)c2c2occ(-c3ccccc3)c12	21%	/	/	6µM*	/	/
O=C(Nc1cnn(C23CC4CC(CC(C4)C2)C3)c1)c1cnn2cccnc12	/	?	0.45µM*	2.1µM*	?	0.56µM*
Cc1ccc(-n2nc3ccc(NC(=O)/C=C/c4ccco4)cc3n2)cc1	14µM*	?	?	?	?	?
COc1ccccc1NC(=O)Cn1c(=O)n(Cc2ccc3c(c2)OCO3)c(=O)c2oc3ccccc3c21	/	/	/	-2%	/	/
OCC1(Cc2ccccc2)CCCN(Cc2c[nH]c3ccccc23)C1 (configuration not stated)	/	9%	0%	-1%	-4%	-7%
CCCCn1c(/N=C/c2ccc3c(c2)OCO3)nc2ccccc21	18%	-5%	2%	8.5µM*	-3%	-3%
CCc1ccc(C2=NNC(=Nc3cccc(S(=O)(=O)N(C)C)c3)SC2)cc1	-80%	?	10%	11µM*	4%	22%
CCOc1ccc(-c2ccc(CO)o2)cc1N	/	/	/	15µM*	/	/
O=[N+]([O-])c1ccccc1/C=C/C=N/n1c(-c2ccccc2F)n[nH]c1=S	/	0%	8%	?	6%	1%
COc1cc(NC(=O)Cc2cccs2)c(C(=O)O)cc1OC	0%	-4%	-4%	?	0%	0%
COc1cccc(CNC(=O)c2ccc3c(c2)nc2n3CCOC2)c1OC	/	/	/	-10%	/	/
N#Cc1ccsc1NC(=O)C1CC(=O)N(Cc2ccccc2)C1 (configuration not stated)	/	5%	0%	0%	-1%	-6%
CC(=O)Oc1ccc(N(C(C)=O)S(=O)(=O)c2ccc(C)cc2C)c2ccccc12	/	?	10%	-2%	-11%	-1%
N#C/C(=C\c1ccc(-c2ccc(Br)cc2)o1)C(=O)Nc1ccccc1O	-2%	/	/	-2%	/	/
CC(c1ccccc1)N1C(=O)/C(=C/c2ccncc2)SC1=S (configuration not stated)	/	?	-11%	4%	?	2%
Brc1ccc(C2=Nn3c(nnc3-c3n[nH]c4c3CCC4)SC2)cc1	22µM*	-3%	-11%	3%[2.3 µM]	?	-27%
CN(C)c1ccc(/C=N/NC(=O)c2ccc(Cl)cc2)cc1	-8%	7%	0%	?	6%	0%
C=CCNc1nc(-c2ccc(Cl)cc2)cs1	25µM*	?	2µM*	1.3µM*	18%	2.8µM*
Cc1cccc(NC(=O)C2CCN(c3nnc(C)c4c(C)n(-c5ccccc5)nc34)CC2)c1C	/	/	/	1%	/	/
COc1ccc(COc2ccc3ccc(=O)oc3c2)cc1	/	?	2.8µM*	11µM*	?	4µM*
Cc1ccc(NC(=O)CCc2nnc3ccc(N4CCC5(CC4)OCCO5)nn23)nc1	/	5.8µM*	-7%	3%	1%	0%
Nc1c(C(=O)C2CC2)sc2nc3c(cc12)CCC3	/	?	?	8.5µM*	?	2.5µM*
CC(=O)Cn1ncc(Br)c(Br)c1=O	-108%	?	-43%	8%	-21%	-41%
Cc1ccc(-n2[nH]c(C)c(C=Nc3ccc(S(=O)(=O)N4CCOCC4)cc3)c2=O)c(C)c1	2%	16%	-2%	0%	0%	-1%
SMILES	SMN2 splice up	ELG1 DNA repair	Rab9 promoter act	FLuc modulator	ELG1 genotox	NPC1 promoter act
COc1ccc(/C=C/c2c(-c3ccc(OC)cc3)oc3ccccc23)cc1	/	15%	0%	-11%	-1%	6%
Cc1cc(N)n2ncc(-c3ccc(F)cc3)c2n1	?	?	3.2µM*	11µM*	16µM*	?
c1ccc(Nc2c(-c3c[nH]c4ccccc34)nc3ccccn23)cc1	16µM*	/	/	?	/	/
O=C(Oc1ccccc1O)c1cccc2ccccc12	14%	9%	-8%	-17%	7%	-7%
COC(=O)c1ccccc1NC(=O)NCCc1ccccc1OC	13µM*	?	4µM*	?	9%	3.5µM*
CCN(CC)C(=O)Oc1ccc2c(=O)c(-c3ccc(OC)cc3)coc2c1	-12%	?	?	8.5µM*	1%	1.8µM*
O=C(NC(=S)Nc1ccc(CN2CCOCC2)cc1)c1cc2ccccc2o1	7%	?	19%	-2%	15%	6%
COc1ccc(-c2noc(-c3ccc(Cl)cc3)n2)cc1	11µM*	?	?	2.1µM*	5.6µM*	2.5µM*
COc1ccc(-c2cc3ccc(OCC(C)=O)cc3oc2=O)cc1	/	?	1µM*	1.9µM*	?	1.3µM*
Cc1cc(C)c(NC(=O)C2C3/C=C\CCCCC32)c(C)c1 (configuration not stated)	15%	18%	?	1%	5%	20%
CN(C)S(=O)(=O)c1cccc(NC(=O)CCc2c[nH]c3ccccc23)c1	-25%	-20%	-1%	?	-10%	-1%
CC(C)Oc1ccc(C(=O)NNC(=O)c2ccccc2C(=O)O)cc1	3%	15%	12%	21µM*	0%	-1%
Cc1ccc(-c2noc(-c3c(C)noc3C)n2)cc1	/	2%	17%	-17%	3%	-5%
CN(C)c1cccc(C(=O)Nc2ccc3nc4n(c(=O)c3c2)CCCCC4)c1	-2%	-28%	25%	13µM*	10%	8%
Nc1nnc(N2CCCCC2)s1	-19%	-7%	3%	12%	1%	-3%
CN(C)/C=C/C(=O)c1ccc2noc(-c3ccccc3)c2c1	/	23µM*	-2%	?	-9%	12%
